Screening results as filed in PubChem.
An excerpt weighted towards active compounds, which were near 3.9% of everything screened.
Anthrax LF prot = Bacillus anthracis LF protease inhibitors, primary screen, biochemical, multiplex microsphere, MLPCN library. Lethal factor (Bacillus anthracis), P15917. 360,000 tested, 0.12% active. multiplex microsphere protease cleavage assay. inhibition, % at 10 µM. AID 588501, 2011
SARS 3CLpro inh = SARS-CoV 3CLpro protease inhibitors, primary screen, biochemical, quenched FRET; 290,000 tested, 0.14% active; AID 1706, 2009; inhibition, % at 6 µM; recombinant SARS-CoV 3CLpro, quenched FRET peptide cleavage; Replicase polyprotein 1ab (Severe acute respiratory syndrome coronavirus), P0C6X7; in the data active = inhibition above about 12%
BoNT F protease = BoNT/F light chain protease inhibitors, primary screen, biochemical, flow cytometry, MLPCN library; 360,000 tested, 0.22% active; inhibition, % at 10 µM; Multiplex microsphere protease cleavage assay; in the data active = inhibition above about 35%, passing the limit was not always enough; inconclusive = no clear call, values can overlap the other calls
Bead autofluor = flagged as autofluorescent in microsphere protease counterscreen. compound autofluorescence counterscreen, microsphere flow cytometry; stronger effect = higher value. fluorescence intensity (no concentration beside the values). 360,000 tested, 3.1% active. AID 624483; in the data active = fluorescence intensity above about 16000; inconclusive = no clear call, values can overlap the other calls
BoNT A protease = BoNT/A light chain protease inhibitors, primary screen, biochemical, flow cytometry, MLPCN library; 360,000 tested, 0.17% active; multiplex microsphere protease substrate cleavage; AID 588499, 2011; inhibition, % at 10 µM
CCHF vOTU inh = CCHFV vOTU protease inhibitors, primary screen, biochemical, Pep-AMC substrate, fluorescence. Crimean-Congo hemorrhagic fever virus L polyprotein viral ovarian tumor (vOTU) protease …. inhibition, % at 11.5 µM. 370,000 tested, 0.55% active. AID 651958, 2012; in the data active = inhibition above about 30%
A number is an active result. Rule as the data show it, unless noted: active = inhibition above about 30%; inconclusive = no clear call, values can overlap the other calls; inactive = below that.

What do the screens show for `O=C(NCCc1c[nH]c2ccccc12)OCc1cn(Cc2cccc(F)c2)nn1`?
CCHF vOTU inh: inactive

What do the screens show for `CCC1Oc2ccc(C)cc2N(CC(=O)NCc2cccc(OC)c2)C1=O` (centres undefined)?
Anthrax LF prot: inactive; SARS 3CLpro inh: inactive; BoNT F protease: inactive; Bead autofluor: 17853; BoNT A protease: inactive; CCHF vOTU inh: inactive

How did O=C1OC(c2cccs2)=N/C1=C/c1ccc(-c2cccc(C(=O)O)c2)o1 do in these assays?
Anthrax LF prot: inactive; SARS 3CLpro inh: inactive; BoNT F protease: inactive; Bead autofluor: inactive; BoNT A protease: inactive; CCHF vOTU inh: inactive

How did CC(COc1cccc(C(F)(F)F)c1)CN1CCC(C(O)(c2ccccc2)c2ccccc2)CC1 (centres undefined) do in these assays?
CCHF vOTU inh: inactive

How did O=C(Nc1ccon1)c1ccccc1F do in these assays?
Anthrax LF prot: inactive; SARS 3CLpro inh: inactive; BoNT F protease: inactive; Bead autofluor: 23297; BoNT A protease: inactive; CCHF vOTU inh: inactive

How did CCCCn1c(-c2ccco2)n[nH]c1=S do in these assays?
Anthrax LF prot: inactive; SARS 3CLpro inh: inactive; BoNT F protease: inactive; Bead autofluor: inactive; BoNT A protease: inactive; CCHF vOTU inh: inactive

Results for CCCCNC(=O)COC(=O)c1c2c(nc3ccccc13)/C(=C/c1cccs1)CC2 ?
Anthrax LF prot: inactive; SARS 3CLpro inh: inactive; BoNT F protease: inactive; Bead autofluor: inactive; BoNT A protease: 39; CCHF vOTU inh: inactive

What do the screens show for `COc1ccc(C(=O)Nn2c(SCC(=O)N3CCC(C)CC3)nc3ccccc3c2=O)cc1`?
Anthrax LF prot: inactive; SARS 3CLpro inh: inactive; BoNT F protease: inactive; Bead autofluor: 20975; BoNT A protease: inconclusive; CCHF vOTU inh: inactive

Results for O=C(Nc1cccs1)OC1CC2CC1[C@H]1CCCCN1C2 (some centres undefined) ?
CCHF vOTU inh: inactive

How did O=C1CCC(=O)N1c1ccc(S(=O)(=O)Nc2ccc(Br)cc2)cc1 do in these assays?
Anthrax LF prot: inactive; SARS 3CLpro inh: inactive; BoNT F protease: inactive; Bead autofluor: inactive; BoNT A protease: inactive; CCHF vOTU inh: inactive

How did O=S1(=O)c2ccc(N3CCN(Cc4ccccc4F)CC3)cc2Oc2ccccc2CN1Cc1cn(Cc2ccccc2C(F)(F)F)nn1 do in these assays?
CCHF vOTU inh: inactive

Results for Nn1c(SCC(=O)Nc2ccc3c(c2)OCO3)nnc1-c1ccccc1 ?
Anthrax LF prot: inactive; SARS 3CLpro inh: inactive; BoNT F protease: 57; Bead autofluor: inactive; BoNT A protease: 45; CCHF vOTU inh: inactive

Results for COC(=O)Cc1c(C)c2ccc(OCc3nn[nH]n3)cc2oc1=O ?
Anthrax LF prot: inactive; SARS 3CLpro inh: inactive; BoNT F protease: inactive; Bead autofluor: inactive; BoNT A protease: inactive; CCHF vOTU inh: inactive

Results for COC(=O)C1=C(C)N(Cc2ccc(Br)cc2)C(=S)NC1c1ccc(OC)cc1 (centres undefined) ?
CCHF vOTU inh: inactive

How did O=C(NC12CC3CC(CC(C3)C1)C2)c1cncc(O)c1 do in these assays?
Anthrax LF prot: inactive; SARS 3CLpro inh: inactive; BoNT F protease: inactive; Bead autofluor: 20010; BoNT A protease: inactive; CCHF vOTU inh: inactive

Results for C=CCn1c(CCNC(=O)c2cccs2)nnc1SCC(=O)Nc1cccc(Cl)c1C ?
Anthrax LF prot: inactive; SARS 3CLpro inh: inactive; BoNT F protease: inactive; Bead autofluor: 20193; BoNT A protease: inconclusive; CCHF vOTU inh: inactive

What do the screens show for `CC(NC(=O)C(=O)NCC1CCCO1)c1ccccc1` (centres undefined)?
Anthrax LF prot: inactive; SARS 3CLpro inh: inactive; BoNT F protease: inactive; Bead autofluor: inactive; BoNT A protease: inactive; CCHF vOTU inh: inactive

How did Cc1nc2ncccn2c1-c1csc(Nc2ccccc2)n1 do in these assays?
Anthrax LF prot: inactive; SARS 3CLpro inh: inactive; BoNT F protease: 38; Bead autofluor: inactive; BoNT A protease: inactive; CCHF vOTU inh: inactive

How did CCCC1C(c2ccc(OC)cc2)C(C#N)(C#N)C2(C#N)CC1(N)NC2=O (centres undefined) do in these assays?
Anthrax LF prot: inactive; SARS 3CLpro inh: inactive; BoNT F protease: inactive; Bead autofluor: 20036; BoNT A protease: inactive; CCHF vOTU inh: inactive

What do the screens show for `CCCCSc1nnc(-c2ccc(NC(=O)CCc3ccccc3)cc2)n1C`?
Anthrax LF prot: inactive; SARS 3CLpro inh: inactive; BoNT F protease: inactive; Bead autofluor: 20381; BoNT A protease: inactive; CCHF vOTU inh: inactive

What do the screens show for `CC(C)CNC(=O)CC1Oc2ccccc2NC1=O` (centres undefined)?
CCHF vOTU inh: inactive

What do the screens show for `COc1cccc(OCCCN2CCN(S(=O)(=O)c3ccc(NC(C)=O)cc3)CC2)c1`?
Anthrax LF prot: inactive; SARS 3CLpro inh: inactive; BoNT F protease: inactive; Bead autofluor: 20823; BoNT A protease: inconclusive; CCHF vOTU inh: inactive

Results for COC(=O)C1CCN(C(=O)c2ccccc2NC(C)=O)CC1 ?
Anthrax LF prot: inactive; SARS 3CLpro inh: inactive; BoNT F protease: inactive; Bead autofluor: inactive; BoNT A protease: inactive; CCHF vOTU inh: inactive

How did Cc1c(NC(=O)C2CCCN(S(=O)(=O)c3ccc(Br)s3)C2)c(=O)n(-c2ccccc2)n1C (centres undefined) do in these assays?
CCHF vOTU inh: inactive

Results for CCOc1ccc(NC(=O)c2cc3c(=O)n(C)c4ccccc4c3n2C)cc1 ?
Anthrax LF prot: inactive; SARS 3CLpro inh: inactive; BoNT F protease: inactive; Bead autofluor: 18920; BoNT A protease: inactive; CCHF vOTU inh: inactive

How did FC(F)(F)c1cnc(/C=C/Nc2ccccc2Cl)c(Cl)c1 do in these assays?
Anthrax LF prot: inactive; SARS 3CLpro inh: inactive; BoNT F protease: inactive; Bead autofluor: 22771; BoNT A protease: inactive; CCHF vOTU inh: inactive

How did COC(=O)C1C(=O)C2=C(CC1C)NC(C)=C(C(=O)OC(C)C)C2c1ccc(C)o1 (centres undefined) do in these assays?
Anthrax LF prot: inactive; SARS 3CLpro inh: inactive; BoNT F protease: inactive; Bead autofluor: 23601; BoNT A protease: inactive; CCHF vOTU inh: inactive

How did C=CCN1[C@H](C#N)[C@@H](c2ccc(C#Cc3cccnc3)cc2)[C@H]1CO do in these assays?
CCHF vOTU inh: inactive

Results for COc1cccc(C(=O)Nc2cccc(NC(C)=O)c2)c1 ?
Anthrax LF prot: inactive; SARS 3CLpro inh: inactive; BoNT F protease: inactive; Bead autofluor: inactive; BoNT A protease: inactive; CCHF vOTU inh: inactive

How did COCCN1C(=O)C2=C(C1=O)C1N(C)c3ccccc3[C@@]13C[C@@H](CO)N(S(=O)(=O)c1ccc(OC)cc1)C3=N2 (some centres undefined) do in these assays?
CCHF vOTU inh: inactive

How did CS(=O)(=O)c1nc2ccccc2n1Cc1ccccc1 do in these assays?
Anthrax LF prot: inactive; SARS 3CLpro inh: inactive; BoNT F protease: inactive; Bead autofluor: 23807; BoNT A protease: inactive; CCHF vOTU inh: inactive

How did Cc1cccc(C(=O)Nc2ccc(Cl)cc2C(=O)c2ccccc2)c1 do in these assays?
Anthrax LF prot: inactive; SARS 3CLpro inh: inactive; BoNT F protease: inactive; Bead autofluor: 20672; BoNT A protease: inconclusive; CCHF vOTU inh: inactive
